Assay outcomes: PubChem BioAssay, National Center for Advancing Translational Sciences (NCATS)
Compounds with a hit are over-represented: about 1.2% of the library has one in this group of screens.
gsp antagonist: gsp mutant antagonism; Potency, µM (titrated, usually from 76.9 µM), for the others: at the highest dose activity change, negative = inhibition, usual class: inhibitors; gsp-mutant cells, cAMP HTRF, 30 min; actives 0.4% (n = 340,000); calls by dose curve; cell line not stated here;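 note: intracellular cAMP measured with PDE inhibitor Ro 20-1724 present during compound exposure; potency is the fitted concentration of half-maximal effect; % is set by controls: 0 for no effect and ±100 for the full control effect; nearly all actives have a fitted effect of over 65% in size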
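Cells, 2000/well, grown 16–24 h in DMEM 10% FBS with 0.5 mg/ml G418, then compounds plus […] (300 uM addition stock), 30 min at 37C. cAMP read by HTRF (cAMP-d2 and anti-cAMP antibody-K in lysis buffer) after 30 min RT.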
RXFP1 antag: blocks the human relaxin receptor RXFP1; AID 1259400; Q9HBX9; activity change, negative = inhibition, % at 57.5 µM; HEK293-RXFP1, relaxin-stimulated cAMP HTRF, 30 min; active compounds read low; actives 0.59% (n = 350,000);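 active = activity change of -60% or lower, but not beyond a set lower limit; inconclusive = change between -60% and -40%, or beyond the set limit; inactive = change above -40%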; note: % is set by controls: 0 for no effect and ±100 for the full control effect
Target sequence (Q9HBX9 whole entry, looked up): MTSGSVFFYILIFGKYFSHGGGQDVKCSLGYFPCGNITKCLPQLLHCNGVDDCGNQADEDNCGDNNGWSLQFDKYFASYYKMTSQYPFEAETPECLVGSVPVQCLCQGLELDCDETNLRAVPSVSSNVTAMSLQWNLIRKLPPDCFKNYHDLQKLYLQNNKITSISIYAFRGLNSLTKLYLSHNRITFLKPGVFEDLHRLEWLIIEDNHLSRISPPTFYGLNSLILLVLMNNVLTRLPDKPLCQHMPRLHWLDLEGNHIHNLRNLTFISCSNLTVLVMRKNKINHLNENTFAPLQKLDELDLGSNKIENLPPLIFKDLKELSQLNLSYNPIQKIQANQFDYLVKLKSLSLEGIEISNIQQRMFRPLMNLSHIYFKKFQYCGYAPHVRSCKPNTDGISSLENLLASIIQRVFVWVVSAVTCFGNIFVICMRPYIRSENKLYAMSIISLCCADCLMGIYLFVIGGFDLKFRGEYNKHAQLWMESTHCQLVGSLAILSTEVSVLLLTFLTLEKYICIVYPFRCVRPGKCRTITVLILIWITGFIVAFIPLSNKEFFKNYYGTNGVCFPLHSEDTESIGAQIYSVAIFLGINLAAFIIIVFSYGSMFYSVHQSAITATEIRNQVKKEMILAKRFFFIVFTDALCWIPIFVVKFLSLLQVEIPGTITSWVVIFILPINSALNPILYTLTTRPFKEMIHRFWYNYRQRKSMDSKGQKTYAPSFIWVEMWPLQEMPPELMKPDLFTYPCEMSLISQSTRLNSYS
gsp ag: activates gsp, the McCune-Albright syndrome mutation; Potency, µM (series often up to 76.9 µM), for inactives: top-dose activation (cAMP increase), hits mostly activators; gsp mutant cells, cAMP HTRF, 30 min; actives 0.13% (n = 340,000); AID 624287; active = well fitted activation curve with a large enough effect; inconclusive = small, poorly fitted or top-dose-only effect, or another doubt; inactive = no such curve, though single readings can be large or run the other way; cell line not stated here;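 note: phosphodiesterase inhibitor Ro 20-1724 added with compounds to block cAMP breakdown; potency is the fitted concentration of half-maximal effect; nearly all actives have a fitted effect of over 60% in size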
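Cells in DMEM/10% FBS with G418 were pretreated with compounds in DMSO plus […] (300 uM stock) for 30 min at 37C. cAMP was measured by HTRF (cAMP-d2 plus anti-cAMP antibody-K) after 30 min at room temperature.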
RXFP1 agonist: agonists of human relaxin receptor RXFP1 | Q9HBX9 | AID 2676 | Potency, µM (doses to about 57.5 µM), inactives show top-dose activation, most hits filed as activators | actives 0.3% (n = 370,000) | HEK293T-RXFP1 cAMP TR-FRET, 30 min; response scale: percent of porcine relaxin response, buffer zero; active = well fitted activation curve with a large enough effect; inconclusive = small, poorly fitted or top-dose-only effect; note: potency is the fitted concentration of half-maximal effect; % is set by controls: 0 for no effect and ±100 for the full control effect; nearly all actives have a fitted effect of over 60% in size
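Agonist response is measured as cAMP accumulation in an RXFP1-transfected HEK293T line under PDE4 inhibition. Values are scaled between buffer-only and 29 nM porcine relaxin, and EC50s come from standard Hill equation fits.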
pAkt inh: inhibitors of Akt phosphorylation | activity change, % for hits at 50 µM | Neuro2A IGF-stimulated pAkt S473 HTRF, 20 min; active compounds read low | actives 0.32% (n = 360,000); in the data active = activity change below about -80%; inconclusive = mostly about -51% to -80%; note: % is set by controls: 0 for no effect and ±100 for the full control effect
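Single-point screen (50 µM final compound) in Neuro2A cells stimulated 20 min with 6 nM IGF at 37 deg C. After lysis, Ser473-phosphorylated Akt read by HTRF (ex 330 nm, em 615/665 nm) as the 665/615 ratio.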
Active calls of the source: *; i = inactive; ? = inconclusive; . = not tested or not shown; [ ] = dose if it differs, or a comment.

SMILES	gsp antagonist	RXFP1 antag	gsp ag	RXFP1 agonist	pAkt inh
Cn1c(=O)c2sccc2n2c(CCCC(=O)NCc3ccc4c(c3)OCO4)nnc12	-1%	8	35µM*	?	i
O=C1/C(=C/c2ccc([N+](=O)[O-])cc2)Oc2cc(O)ccc21	22µM*	-6	1%[15.4 µM]	-1%	i
CCOC(=O)c1oc2ccc(S(=O)(=O)n3nc(-c4ccc(OC)cc4)cc3N)cc2c1C	-16%	.	-14%	0%	i
Cc1noc(C)c1COc1ccccc1C(=O)N(C)Cc1ccc(F)cc1	2%	3	7%	0%	i
COc1cc(CN2CC(=O)N(c3ccccc3Cl)C2=S)cc(OC)c1OC	35µM*	-14	-16%	0%	i
COCCn1ccc2c(OCC(=O)Nc3cccc(OC)c3)cccc2c1=O	.	.	.	0%	.
COc1ccc2nc(N3CCC(O)CC3)c(C#N)cc2c1	7%	8	10%	5%	i
CN1c2ccsc2C(O)=C(C(=O)Nc2ccccc2)S1(=O)=O	?	-3	-39%	-2%	i
Cc1ccc(-c2c(C(=O)Nc3ccccc3C)c(C)[nH]c(=S)c2C#N)o1	18%	-2	13%[15.4 µM]	28µM*	i
Cc1ccc(CN2C(=O)C(=O)c3cc(Br)cc(C)c32)cc1	.	-62*	.	1%	.
Cc1ccc(S(=O)(=O)c2cc3c(=O)n4cccc(C)c4nc3n(C3CCCCC3)c2=N)cc1	4%	-5	-1%	-1%	i
COc1ccc(NC(=O)CCn2c(=S)[nH]c3ccccc3c2=O)cc1OC	21%	-74*	?	16%	i
Cc1nc(N2CCN(Cc3ccccc3)CC2)nc2c1C(=O)CC(C)C2 (centres undefined)	-19%	-16	-14%	0%	-110%*
CCN(CC)CC(=O)N1c2ccccc2Sc2ccccc21	19%	1	-2%	-2%	i
CC(C)(C)c1ccc(C(=O)CCC(=O)OCC(=O)NCCc2ccc(S(N)(=O)=O)cc2)cc1	32µM*	-39	1%	0%	i
O=C(CSc1nnc2scc(-c3ccccc3)n12)NCc1ccc2c(c1)OCO2	3%	-3	?	4%	i
O=C(CCCSc1nc2ccccc2[nH]1)N1CCN(c2ccccc2)CC1	-11%	-2	3%	0%	i
CC1CCCCC1NC(=O)CCn1c(=S)[nH]c2ccccc2c1=O (centres undefined)	.	-13	-1%	.	i
CCCC1=Nc2cc(C(=O)NCCN3CCOCC3)ccc2Sc2ccccc21	-11%	-100*	19%	-4%	i
COc1ccccc1NCCC(=O)O	2%	5	0%	-2%	i
Cc1nc2ccccn2c1C(=O)NNC(=S)Nc1ccccc1	-7%	-89*	-3%	6%	i
Cc1ccc(CN2C(=O)CCC2C(=O)NC(C)C)cc1 (centres undefined)	-1%	6	-4%	1%	-118%*
COc1cc(C(=O)Nc2nc(-c3ccc(F)cc3)cs2)ccc1OCC(=O)N1CCOCC1	35µM*	-25	-8%	-2%	i
CCCCN1CCCC1C(=O)Nc1c(C)cc(C)cc1C (centres undefined)	.	-7	.	.	.
CN(C)c1oc(-c2ccc(COc3ccccc3)o2)nc1C#N	.	-4	.	-1%	.
CC/C(=N\NC(=O)c1nnn(-c2nonc2N)c1CN(C)c1ccccc1)c1ccccc1	1%	-102*	-5%	3%	.
CCOC(=O)N1CCC(n2c(SCC(=O)Nc3nccs3)nc3ccsc3c2=O)CC1	-11%	-5	-9%	2%	-81%*
